# Assay results reported in PubChem BioAssay AID841 (Emory University Molecular Libraries Screening Center, 2007).
# The whole screen tested about 140,000 compounds, of which about 2,100 (1.5%) were called active. This is one part of a sample in which actives are shown more often than they occur. No stated cut-off is given here; in the data, active means protection mostly above about 24% (no sharp cut-off); inactive means mostly below about 26%.
# Test: compounds protecting cells from measles virus cytopathic effect, primary screen, measles RdRp inhibitor project, single point, MLSMR library, absorbance (AID 841)
# Conditions: Measles virus-infected cells, CPE protection, at 4 µM, stronger effect = higher value
row,SMILES,protection (pct of control)
1,COC(=O)[C@H](Cc1ccccc1)NC(=O)N1CC(C)OC(C)C1 (some centres undefined),13.1% (inactive)
2,CCOc1cc(C2C(C(=O)OC)=CN(C3CCCC3)C=C2C(=O)OC)cc(Br)c1O,8.51% (inactive)
3,Cc1ccc(Cl)cc1-c1ccc(/C=N/n2cnnc2)o1,70.5% (active)
4,Cc1ccc2[nH]c(C(=O)O)c(NC(=O)c3ccccc3[N+](=O)[O-])c2c1,14.1% (inactive)
5,COc1ccccc1Nc1ncnc2c1oc1ccccc12,44.3% (active)
6,C/C(Cc1ccccc1)=N\NC(=O)CNC(=O)c1cccc(Br)c1,4.73% (inactive)
7,Cc1ccc(S(=O)(=O)Nc2nc(C)cc(N/N=C/c3ccc(O)cc3)n2)cc1,10.3% (inactive)
8,Cc1ccccc1Cn1nc(C)c(NC(=O)C(F)(F)F)c1C,2.3% (inactive)
9,CCn1cc(CNC(=O)c2cc([N+](=O)[O-])c(C)c([N+](=O)[O-])c2)cn1,3.52% (inactive)
10,FC(F)(F)c1nnc2ccc(N3CCN(c4ccccc4)CC3)nn12,1.66% (inactive)
11,Cc1nc(-c2ccccc2)cn2c1nc1ccccc12,23.6% (inactive)
12,COC(=O)C1=CN(C)C=C(C(=O)OC)C1c1ccc(Cl)cc1Cl,4.66% (inactive)
13,CCc1ccc(-c2cc(C(=O)NN3CCN(C)CC3)c3ccccc3n2)cc1,5.27% (inactive)
14,Cc1cccc(OCCNC(=S)NC(=O)c2cccnc2)c1,16.7% (inactive)
15,COC(=O)c1sc(NC(=O)c2csc3c2CCCC3)nc1C,49.9% (active)
16,COc1ccc(-c2csc3ncnc(Oc4ccc5c(C)cc(=O)oc5c4)c23)cc1,6.48% (inactive)
17,COc1ccc([N+](=O)[O-])cc1NC(=O)CCc1ccccc1,101% (active)
18,CC(C)c1nccn1S(=O)(=O)c1cc([N+](=O)[O-])ccc1Cl,14.2% (inactive)
19,Cc1ccc(SCC(=O)Nc2ccc3c(c2)OCCO3)cc1,26.6% (active)
20,CCOc1cc(/C=N/O)ccc1OCc1ccccc1F,36.5% (active)
21,Cc1nn(Cc2ccc(F)cc2)c(C)c1NC(=O)c1cccnc1Cl,10.5% (inactive)
22,CCCCC(NS(=O)(=O)c1ccc(C)cc1)C(=O)Oc1ccc2c3c(c(=O)oc2c1)CCC3 (centres undefined),9.68% (inactive)
23,OC(CN=c1sc2ccccc2n1CC(O)COc1ccccc1)COc1ccccc1 (centres undefined),44.8% (active)
24,O=C(CSc1ncn[nH]1)Nc1nsc(-c2ccccc2)n1,2.9% (inactive)

row,SMILES,protection (pct of control)
1,O=C(C1CCCO1)N1CCN(C(=S)Nc2cccc(Cl)c2)CC1 (centres undefined),19.2% (inactive)
2,O=C(OCC(O)C(O)COC(=O)c1ccccc1)c1ccccc1 (centres undefined),37.5% (active)
3,CNC(=S)N1CCN(c2ccccn2)CC1,3.85% (inactive)
4,Cc1cc(=O)oc2ccc(OCC(=O)O)cc12,16.4% (inactive)
5,CCOc1cc(C(=O)Nc2ncccn2)cc(OCC)c1OCC,2.67% (inactive)
6,CCOC(=O)c1c(C)[nH]c(=S)c(C#N)c1-c1ccccc1,1.99% (inactive)
7,O=C(COc1ccccc1)NCc1ccc2c(c1)OCO2,17.1% (inactive)
8,COc1ccccc1-c1nnc(SCC(=O)Nc2cc(C)on2)o1,14.9% (inactive)
9,Cc1ccc(S(=O)(=O)N(C)C)cc1NC(=O)COC(=O)c1c(C)noc1C,9.42% (inactive)
10,CCOC(=O)c1c(-c2ccc(C)cc2C)csc1NC(=O)CSc1nnnn1C,37% (active)
11,COc1ccc(C)cc1NC(=O)CCC(=O)Nc1nnc(C(F)(F)F)s1,11.8% (inactive)
12,Cc1ccc(/C=N\n2c(-c3ccccc3)n[nH]c2=S)s1,8.39% (inactive)
13,C=CCN(c1ccc(C(=O)Nc2cc(C)cc(C)c2)cc1)S(C)(=O)=O,12.6% (inactive)
14,CCn1nc(C(=O)OCC(=O)N2c3ccccc3CC2C)c2ccccc2c1=O (centres undefined),10.5% (inactive)
15,Cc1cc(C)c(S(=O)(=O)N2C=CC(C(F)(F)F)=NCC2)c(C)c1,30.8% (active)
16,CC(C)NC(=S)N1CCN(S(C)(=O)=O)CC1,39.7% (inactive)
17,O=C(/C=C/c1ccc(F)cc1)Nc1cccc(S(=O)(=O)Nc2cccc(C(F)(F)F)c2)c1,9.17% (inactive)
18,O=c1cc(CSc2ccc(Cl)cc2)nc(N2CCOCC2)[nH]1,15.7% (inactive)
19,CCOC(=O)C1CCN(C(=O)/C=C/c2cc(OC)c(OC)c(OC)c2)CC1,18% (inactive)
20,Cc1ccccc1C(CC(=O)c1cccs1)C(C#N)C#N (centres undefined),1.36% (inactive)
21,COc1ccc(S(=O)(=O)NC(C)C)cc1C(=O)NC1CCCCC1,6.76% (inactive)
22,CN(c1ccccc1)S(=O)(=O)c1cccc(NC(=O)Cc2c(F)cccc2Cl)c1,5.27% (inactive)
23,CC(=O)Cc1nsc(NC(=O)c2csc3c2CCCC3)n1,2.51% (inactive)
24,COc1ccc(-c2csc(NC(=O)CCCc3cccs3)n2)cc1,37.9% (inactive)

row,SMILES,protection (pct of control)
1,CN1CCN(S(=O)(=O)c2ccc(NC(=O)c3ccco3)cc2)CC1,12.2% (inactive)
2,CCOC(=O)c1c(C)n(C)c2ccc(OC)c(NS(=O)(=O)CC)c12,7.46% (inactive)
3,O=C(Nc1ccccc1Cl)c1ccccc1S(=O)(=O)c1ccccc1[N+](=O)[O-],2.96% (inactive)
4,COc1ccc(NC(=O)COC(=O)Cn2c(C)nc3ccccc32)cc1OC,50.1% (active)
5,COc1ccc(F)cc1S(=O)(=O)Nc1ccc2c(c1)OCO2,5.59% (inactive)
6,O=C(CN1CCCCCC1)N1c2ccccc2Sc2ccc(C(F)(F)F)cc21,27.8% (active)
7,COc1ccc(C(=O)ON=C2c3ccccc3-c3ccccc32)cc1OC,9.81% (inactive)
8,O=C(CCSCCc1ccccn1)Nc1nccs1,45.9% (active)
9,COc1ccc(CCNC(=O)COC(=O)C2CCCCC2)cc1,7.59% (inactive)
10,O=C(NC(=S)Nc1cc(C(F)(F)F)ccc1N1CCOCC1)c1ccc(-c2cccc(Cl)c2)o1,1.76% (inactive)
11,CCCc1cc(=O)[nH]c(SCC(=O)OCc2ccccc2)n1,13.7% (inactive)
12,O=C(CCc1[nH]c2ccccc2c1Sc1ccccc1)N(CCO)CCO,8.37% (inactive)
13,O=C(Nc1ccn(Cc2ccc(F)cc2)n1)c1ccncc1,61.8% (active)
14,Cc1cccc(Nc2nc3c(S(=O)(=O)c4ccccc4)nnn3c3ccccc23)c1C,4.8% (inactive)
15,CN(C)/C(=N\OC(=O)c1ccccc1)c1nonc1N,10.6% (inactive)
16,CCn1c2ccccc2c2cc(NC(=O)COC(=O)c3ccccc3Br)ccc21,15.5% (inactive)
17,Cc1ccc(C(C)(C)C)c(OCCCCN2CCCC2)c1,-0.18% (inactive)
18,CC(=O)Nc1cccc(NC(=O)c2c(-c3ccccc3)noc2C)c1,14.1% (inactive)
19,O=C(COC(=O)/C=C/c1nc2ccccc2s1)Nc1ccccc1Oc1ccccc1,1.41% (inactive)
20,C=CCn1c2ccccc2c2nnc(SCc3[nH]c(=O)[nH]c3C(=O)CCCCC(=O)OCC)nc21,14.8% (inactive)
21,O=[N+]([O-])c1ccc(NCCCO)c(C(F)(F)F)c1,10.7% (inactive)
22,Cc1cc(-c2ccc(/C=N/n3cnnc3)o2)c([N+](=O)[O-])cc1C,28.4% (inactive)
23,COC(=O)C(C)Sc1nc2c(c(=O)n(C)c(=O)n2C)n1Cc1cccc(C)c1 (centres undefined),13.3% (inactive)
24,O=C(CSc1ccc(C(F)(F)F)cc1[N+](=O)[O-])NCCOc1ccccc1,16.6% (inactive)

row,SMILES,protection (pct of control)
1,O=C(Nc1cccc(NC(=O)N2CCN(c3ccccc3)CC2)c1)N1CCN(c2ccccc2)CC1,27.8% (inactive)
2,Cc1c(NC(=S)NCc2ccc(F)cc2)cccc1[N+](=O)[O-],18% (inactive)
3,Nc1nc(NC(=O)/C=C/c2ccccc2)nn1-c1ccccc1,3.85% (inactive)
4,COC(=O)Cc1ccc(N(Cc2ccccc2F)S(=O)(=O)c2ccc(Br)cc2)cc1,18.5% (inactive)
5,O=C(COc1ccc(/C=N/NC(=O)c2ccc(O)cc2)cc1)Nc1ccc([N+](=O)[O-])cc1,40.1% (active)
6,CC(Oc1ccccc1F)C(=O)NN (centres undefined),17.6% (inactive)
7,O=C(/C=C/c1cnc2ccccc2n1)NC1CCCCCC1,9.7% (inactive)
8,Cc1ccc2nsnc2c1NC(=O)c1ccccc1[N+](=O)[O-],5.19% (inactive)
9,Cc1ccc(C)c(NC(=O)CSc2nc3c(oc4ccccc43)c(=O)n2-c2ccccc2)c1,11.7% (inactive)
10,CCOCCCNC(=O)C(NC(=O)c1ccc(=O)[nH]c1)c1ccc(Cl)cc1 (centres undefined),30.2% (active)
11,O=C(C(Cl)Cl)N1CCN(c2ccccn2)CC1,29.5% (active)
12,O=C(NC(CC(=O)N1CCN(c2ccccc2)CC1)c1ccccc1)c1ccccc1Cl (centres undefined),5.39% (inactive)
13,O=C(CSc1nnc(-c2ccncc2)o1)NCc1ccc(Cl)cc1,5.59% (inactive)
14,CCC(C)(C)C1CCC(=NNC(=O)c2ccc(Br)o2)CC1 (centres undefined),39% (active)
15,Cc1ccc(-c2nn(-c3ccccc3)cc2/C=N/NC(=O)c2ccc3c(c2)OCO3)cc1,11.1% (inactive)
16,COc1ccc(-c2csc(NC(=O)COC(=O)c3ccc(Br)o3)n2)cc1,7.27% (inactive)
17,O=C(N/N=C\c1ccc(Br)cc1)c1ccc(Cn2cccn2)o1,5.4% (inactive)
18,CCOC(=O)CNC(=O)CSc1nnnn1-c1cc(C)ccc1C,4.67% (inactive)
19,CCc1cc(-c2n[nH]c(=S)n2CC(C)C)cs1,1.82% (inactive)
20,Cc1ccc(S(=O)(=O)NCC(=O)N(CC(=O)NC2CCCCC2)Cc2ccco2)cc1,39.7% (inactive)
21,Cc1cc(=O)n2nc(N3CCCC(C(=O)N4CCN(C)CC4)C3)sc2n1 (centres undefined),14.9% (inactive)
22,CCCCC(=O)Nc1ccc2c(c1)OCCO2,11% (inactive)
